Common to all, as to assay: NCI-60 one-dose screen, 48 h (100 = growth as untreated, 0 = no growth, -100 = all killed)
Assay [1] relates to SNB-75 CNS. Particulars: 10 µM.
Assay [2] relates to SNB-19 CNS. Particulars: 10 µM unless noted.
For assay [3], the system named is U251 CNS. The settings on record: 10 µM unless noted.
Assay [4] concerns PC-3 prostate. The settings on record: 10 µM unless noted.
Assay [5] has as its system SK-MEL-5 melanoma. Particulars: 10 µM unless noted.
Assay [6] relates to UACC-62 melanoma. The settings on record: 10 µM unless noted.
In assay [7] the test system is LOX IMVI melanoma. Particulars: 10 µM unless noted.
Assay [8] deals with SK-MEL-28 melanoma. The settings on record: 10 µM unless noted.
The subject of assay [9] is SK-MEL-2 melanoma. Particulars: 10 µM unless noted.
In assay [10] the test system is EKVX NSCLC. Particulars: 10 µM unless noted.
In assay [11] the test system is SN12C renal. Particulars: 10 µM unless noted.
For assay [12], the system named is UO-31 renal. The settings on record: 10 µM unless noted.
Assay [13] relates to TK-10 renal. Particulars: 10 µM unless noted.
In assay [14] the test system is ACHN renal. Particulars: 10 µM unless noted.
The subject of assay [15] is CAKI-1 renal. The settings on record: 10 µM unless noted.
Assay [16] has as its system A498 renal. The settings on record: 10 µM unless noted.
The test system of assay [17] is CCRF-CEM leukemia. Particulars: 10 µM unless noted.
The subject of assay [18] is MOLT-4 leukemia. Particulars: 10 µM unless noted.
The test system of assay [19] is HT29 colon. Particulars: 10 µM unless noted.
Assay [20] concerns HCT-15 colon. The settings on record: 10 µM unless noted.

Experimental findings from PubChem BioAssay (NCI) are described below.

Compounds without any hit were thinned out: in the full panel of roughly 83,000, 20% have a hit.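 Single-dose data. Exposure time 48 hours. Values below 10 considered active.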 A number with no mark means an inactive call. Active and inactive are the calls of the source.

For the compound `CC(C)NCCCNC1=C(Cl)C(=O)c2ccccc2C1=O`, the growth was 79.4% in [1]; 106% in assay [2]; 52.9% in [3]; 57.5% in assay [4]; 44.3% in assay [5]; 92.7% in assay [6]. The growth in [7] is 25.9%; in assay [8] it was 112%; in assay [9], 125%; in assay [10], 80.4%; in assay [11], 91.7%; in assay [12], 81.9%. Besides, the growth in assay [13] is 114%; in [14], 81.1%; in assay [15], 66.7%; in assay [16], 88.1%; in [17], 76.6%; in assay [18] it was -45.8% (active).
As for `Clc1ccccc1-c1nc2ccccc2[nH]1`, the growth in assay [19] was 103%; in assay [1] it was 84.1%; in [4], 94.4%; in assay [5] it was 102%; in [6] it was 98.2%; in [8], 113%. The growth was 116% in [9]; 90.3% in assay [10]; 116% in assay [11]; 95.1% in assay [12]; 121% in assay [13]; 77.5% in assay [15]. In addition, the figures for the growth in assay [16], in assay [17] and in assay [18] were 110%, 91% and 110%, respectively.
Regarding `O=S1(=O)CCC(N(/N=C/c2ccco2)c2ccccc2)C1` (centres undefined), the growth in assay [19] is 96.3%; in assay [1], 132%; in assay [2] it was 104%; in assay [3] it was 99%; in assay [4], 93.1%; in assay [5], 103%. The growth in assay [6] is 100%; in assay [7], 94.1%; in assay [8] it was 115%; in [11] it was 109%; in assay [12], 86%; in assay [13], 101%. Also, the growth in assay [14] is 106%; in assay [15], 107%; in assay [16] it was 113%; in [17] it was 94%; in [18], 97.1%.
Consider `COc1ccc2[nH]c(C(=O)OCc3ccc4c(Cl)cc(Cl)c(O)c4n3)cc2c1`, for which the growth in assay [19] is -80.3% (active); in assay [2] it was 53.2%; in [3] it was 7.6% (active); in [4], -55.5% (active); in assay [5] it was -30.5% (active); in assay [6] it was -89.4% (active). Further, the growth in [7] is -93.1% (active); in assay [9] it was -11.4% (active); in assay [11], -75.6% (active); in assay [12], -100% (active); in [13] it was -98.1% (active); in [14], -99.8% (active). Further, the growth in [15] is -99.5% (active); in assay [16], 10.5%; in assay [17], -9.99% (active); in assay [18], -18.5% (active).
In the case of `CC(C)(C)N1CCC1C(N)=O` (centres undefined), the growth is 89.3% in assay [1]; 99.4% in assay [2]; 95.3% in [4]; 107% in assay [5]; 91.5% in assay [6]; 114% in assay [8]. Further, the growth in assay [9] was 159%; in [10], 92.2%; in assay [11], 104%; in [12], 131%; in [13], 91.8%; in [15], 83%. In addition, the growth in assay [16] is 136%; in [17], 93%; in assay [18], 120%.
Turning to `Cc1ccc(N2CCN(C(C)C(N)=O)CC2)cc1` (centres undefined), the growth was 115% in [20]; 107% in assay [3]; 105% in [4]; 110% in assay [5]; 91.4% in [6]; 107% in assay [7]. Moreover, the growth was 119% in assay [8]; 134% in [9]; 118% in assay [10]; 92.8% in assay [11]; 82.2% in assay [12]; 114% in assay [13]. The growth in assay [14] is 106%; in assay [15], 107%; in assay [16] it was 115%; in assay [17] it was 98.2%; in assay [18] it was 117%.
Take `CCCCCCCCCCCCCCCCNC(=O)OC(C)C`: the growth was 55.9% in [20]; 14.1% in assay [3]; -16.9% (active) in [4]; 91% in [5]; 81.7% in assay [6]; -2.25% (active) in assay [7]. Further, the growth in assay [8] was 95.9%; in assay [9], 58.7%; in assay [10], 22.8%; in assay [11], 64.3%; in assay [13] it was -3.04% (active); in [15], 28.5%. Besides, the growth is 75.1% in [16], 7.75% (active) in assay [17] and 7.03% (active) in assay [18].
For the compound `NC(=N\N=C/c1ccc(O)cc1)/C(N)=N\N=C/c1ccc(O)cc1`, the growth in assay [19] is 105%; in assay [3], 72.3%; in [4], 33.1%; in [5], 28.7%; in assay [6], 30.3%; in assay [8] it was 88.2%. Also, the growth in [9] is 59%; in [10], 65.5%; in assay [11] it was 74.2%; in assay [12], 28.5%; in [13], 83.4%; in [15] it was 41.5%. The growth is 84.5% in assay [16], 10.8% in [17] and -8.61% (active) in [18].
Consider `CCCCCCCC/C=C/CCCCCCCC1=NC(C)(C)CN1C(C)(C)CO`, for which the growth in assay [19] is -57.8% (active); in assay [1], 38.5%; in [2], 57.9%; in assay [3] it was -68.1% (active); in [4], 44.9%; in assay [5], 4.8% (active). Further, the growth in [6] is -25.3% (active); in [7], -100% (active); in [8], -63.9% (active); in [9], 51.3%; in [10] it was 66.2%; in [11], 48.7%. Besides, the growth in [12] was 44.5%; in assay [13] it was 62.1%; in assay [14] it was 21.6%; in assay [15] it was 42.3%; in assay [16], 88.8%; in assay [17], 3.32% (active). Moreover, in [18], the growth is -22.6% (active).
As to `CC1=NC2=CC=CC3=NC(C(Cl)(Cl)Cl)=NC(=N1)N23`, the growth in assay [1] was 56.2%; in assay [2], 84.5%; in [3], 74.3%; in [4], 86.3%; in [5], 88.4%; in [6], 69.5%. Besides, the growth in assay [7] was 80.6%; in assay [8], 86.1%; in assay [9], 86.6%; in assay [10] it was 76.1%; in assay [11], 86.7%; in [12], 63%. In addition, the growth in [13] is 112%; in assay [14], 61%; in assay [15], 61.3%; in assay [17], 70.1%; in assay [18] it was 4.18% (active).
Consider `C=C1C(=O)O[C@H]2[C@H]1CC/C(COC(=O)NCc1ccccc1OC)=C\CC[C@@]1(C)O[C@@H]21`, for which the growth in [19] is -3.76% (active); in assay [2], 57.6%; in assay [3], 74.8%; in [4] it was 52.4%; in assay [5], 92.8%; in assay [6], 23.4%. The growth in [7] is 5.34% (active); in assay [9], 60.6%; in assay [11], 23.4%; in [12] it was 22%; in [13] it was 20.6%; in [14], 6.65% (active). The growth in assay [15] was 13.7%; in [16], 67.1%; in [17], 6.8% (active).
On to `c1cc2[nH]ncc2cc1-c1nc2ccc3[nH]ncc3c2c2c1CCC2`, for which the growth in assay [19] is 37.9%; in assay [1] it was 34.9%; in assay [3] it was 43.6%; in assay [4] it was 54.5%; in assay [5] it was 56.6%; in assay [6] it was 15.4%. In addition, the growth in assay [7] is 40.4%; in assay [9], 19%; in assay [11], 63.9%; in [12] it was 38%; in assay [13] it was 30.8%; in assay [14] it was 23.8%. The growth in assay [15] was 23.3%; in assay [16], -3.31% (active); in [17], 30.2%; in assay [18], 20.9%.
For `COc1ccc(-c2nc3sccn3c2/C=C/C(=O)c2cc(F)cc(F)c2)cc1`, the growth in [19] is 65.2%; in [1] it was 42.3%; in assay [2], 67.8%; in assay [3] it was 45.4%; in [4], 62.3%; in [5], 80.9%. Also, the growth in assay [6] was 54.4%; in assay [7] it was 50.1%; in assay [8] it was 93%; in assay [9] it was 74.7%; in assay [10], 88%; in assay [11] it was 92.1%. Besides, the growth is 60.5% in [12]; 164% in assay [13]; 65.4% in assay [14]; 57.1% in assay [15]; 57.6% in assay [16]; 19.4% in assay [17]. For the same compound, the growth in assay [18] is 5.45% (active).
